Drawing on PubChem BioAssay AID1578 (Sanford-Burnham Center for Chemical Genomics, 2009), this text covers inhibition for 96 molecules.

Several values for one entry are separate records, joined by “and”; a condition that tells them apart may be missing. Equal entries are not always repeated. Screen size: about 290,000 compounds; about 3,000 (1%) were called active. The list comes from a sample in which actives are over-represented; it also holds similar structures and randomly drawn compounds. A number with no mark means an inactive call. Rule as the data show it: active = inhibition mostly above about 36% (no sharp cut-off); inactive = mostly below about 34%.

This test can be described thus: inhibition of NOD1-driven NF-kB reporter – cell-based, luminescence, uHTS, primary screen (AID 1578).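 Also: HEK-293T reporter cells stimulated with the NOD1 agonist gamma-tri-DAP.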 To be noted: NOD1-driven NF-kB luciferase reporter cells, at 4 µM, active compounds read high.
As a reminder, the inhibition is the drop in the measured response relative to a control, in per cent. `Cc1ccc2nsnc2c1S(=O)(=O)Nc1ccccc1C(=O)O`: the inhibition was -10.2%.

Turning to `Cn1c(SCC(=O)NC2CCCCC2)nnc1-c1ccc(N)cc1`, the inhibition was -10.1%.

On to `Cc1ccsc1C(=O)NNC(=O)C1CCCCC1C(=O)O` (stereo unspecified), for which the inhibition is -15.7%.

Take `Cc1cc(-c2ccc(C(C)C)c(S(=O)(=O)NCCN3CCC(C)CC3)c2)on1`: the inhibition was -17.2%.

`Cc1cc(C)n(CC(=O)NCc2cc(-c3nn(C)c(=O)c4ccccc34)ccc2C)n1`: the inhibition is -14%.

Regarding `Cc1oc2c(Cl)c(Cl)c(O)c(CN(C)C)c2c1C(=O)c1ccc(Cl)cc1`, the inhibition was 65.8% (active).

`Cc1ccc(Cn2nnc3c(=O)[nH]c(C4CCCN(S(=O)(=O)c5ccc(F)cc5)C4)nc32)cc1` (stereo unspecified): the inhibition is -17.1%.

For the molecule `O=C(CCn1c2c(c3ccccc31)CCCC2)NNC(=O)c1ccccc1Cl`, the inhibition was -15.4%.

Take `C=CCc1c(OC(C)=O)c2ccccc2n(C)c1=O`: the inhibition is -38%.

Consider `CCOC(=O)c1c(CCl)nc2ccccc2c1C`, for which the inhibition is -9.2%.

`CC(C)(C)n1ncc(Oc2ccccc2[N+](=O)[O-])c(Cl)c1=O`: the inhibition was 12.6%.

Take `CC(=O)C1=C(c2ccc(Br)cc2)C(=O)c2ccccc2C1=O`: the inhibition was 98.1% (active).

For `O=C(CC1C(=O)NCCN1Cc1cccc(F)c1)NC1CCC1` (stereo unspecified), the inhibition is -28.3%.

As for `CCC(=O)Nc1cc2nn(-c3ccc(OC)cc3)nc2cc1C`, the inhibition was -20%.

For `COCCn1c(=S)[nH]c2cc(C(=O)N3CCN(Cc4ccc5c(c4)OCO5)CC3)ccc2c1=O`, the inhibition is -2.2%.

On to `CCOC(=O)Cn1cc(/C=N/NC(=O)c2cc3ccccc3o2)c2ccccc21`, for which the inhibition is 35.8% (active).

Take `CCOc1ccc(CNC(=O)CCCC(=O)n2ncc3cc(C)ccc32)cc1`: the inhibition was -10.4%.

With `COc1ccc2nc(C)c(C(N)=O)cc2c1`, the inhibition was 5.9%.

On to `N#C/C(=C\c1ccc(Sc2nc3ccccc3[nH]2)o1)c1ccccc1`, for which the inhibition was 65.2%.

Consider `Cc1c(O)ccc2c(=O)c(Oc3ccccc3)coc12`, for which the inhibition is -2.7%.

For `COc1ccc(-n2c(Cc3cccn3C)nnc2SCC(=O)Nc2ccccc2C)cc1`, the inhibition was 57% (active).

As for `C=CCN1C(=O)C(CC(=O)O)SC1=Nc1ccc(C)cc1` (stereo unspecified), the inhibition was -23.8%.

With `O=C(O)/C=C/C(=O)Nc1ccc(S(=O)(=O)Nc2nccs2)cc1`, the inhibition is -6.1%.

For `O=C(COn1nnc2ccc(C(F)(F)F)cc21)Nc1nnc(-c2ccccc2)o1`, the inhibition was 67.4% (active).

On to `O=C(CCc1ccccc1O)N/N=C/c1ccc(Sc2cccc3cccnc23)o1`, for which the inhibition is 89.3% (active).

On to `O=C(Nc1ccccn1)c1ccc(Br)c(S(=O)(=O)N2CCCC2)c1`, for which the inhibition is -39%.

Regarding `Cc1cccc2c(=O)cc(C(F)(F)F)[nH]c12`, the inhibition was 1.3%.

On to `Cc1ccccc1NC(=O)CSc1nc(N)c2c3c(sc2n1)CSC(C)(C)C3`, for which the inhibition was -19.5%.

As for `COc1ccc2[nH]c(=O)c(CN(CC3CCCO3)C(=S)Nc3ccccc3)cc2c1` (stereo unspecified), the inhibition was -31.7%.

On to `CCOC(=O)Cc1cnc(NC(=O)Cn2nnc(-c3ccc(OCC)cc3)n2)s1`, for which the inhibition was 0.4%.

As for `Cc1cc(N/N=C/c2ccccc2F)nc(NCc2ccccc2)n1`, the inhibition is -2.7%.

In the case of `CCC(=O)N1CCN(c2nc(-c3ccc(Cl)cc3)cs2)CC1`, the inhibition is -12.7%.

In the case of `Cc1cccc(-c2nc(CS(=O)CC(=O)NC(C)CCc3ccccc3)c(C)o2)c1` (stereo unspecified), the inhibition is 20.6%.

In the case of `CCN(CC)c1ccc(S(=O)(=O)N2CCOCC2)cc1NC(=O)CN1CCN(Cc2ccccc2)CC1`, the inhibition was -3.8%.

Take `COC(=O)c1ccc(-n2cncn2)c([N+](=O)[O-])c1`: the inhibition is -23.5%.

In the case of `COc1ccc(C(=O)Nc2cc(C)nn2-c2nc3ccccc3[nH]2)c(OC)c1`, the inhibition is 98.7% (active).

On to `Cc1cc(Cl)ccc1OCC(=O)NCCCCc1ccccc1`, for which the inhibition is -5.1%.

With `COc1ccc(Cc2nc3ccc(C(=O)N4CCCC4)cc3o2)cc1OC`, the inhibition is 1.3%.

With `CCCCN(C)C(=O)C1CCC(CNS(=O)(=O)c2ccc3c(c2)CC(C)N3C(C)=O)CC1` (stereo unspecified), the inhibition was -1.6%.

In the case of `COc1cc2ccc(=O)oc2c(CC=C(C)C)c1OC`, the inhibition was -5.1%.

For `Cc1ccc(C(=O)c2ccc([N+](=O)[O-])cc2)c(C)c1`, the inhibition is -4.2%.

Regarding `COc1ccc(NC(=O)Cc2c(F)c(F)c(F)c(F)c2F)cc1OC`, the inhibition is 2.8%.

With `O=CN1CCN(C(=O)c2ccc(-c3nc4ccccc4s3)s2)CC1`, the inhibition is -25.6%.

For `Cc1ccc(CNc2nc(Cl)c(C#N)s2)cc1`, the inhibition is 63.4% (active).

Turning to `COC(=O)c1ccccc1NC(=O)Cn1cnc2cc(C)c(C)cc21`, the inhibition was -3.9%.

As for `CCCCOc1ccccc1C(=O)N(Cc1ccco1)C1CCS(=O)(=O)C1` (stereo unspecified), the inhibition is 25.4%.

`CCN(CC)c1c([N+](=O)[O-])c(=O)n(CC)c2ccccc12`: the inhibition was -5.5%.

Regarding `CCOC(=O)c1nnn2c1nc(N1CCOCC1)c1ccccc12`, the inhibition is 3.1%.

`C=CCn1c(=O)c2ccc(C(=O)NCc3ccccc3)cc2n(Cc2cccc(Cl)c2)c1=O`: the inhibition is 61.7%.

For `Cc1ccccc1NC(=O)c1ccc(NS(=O)(=O)c2cc(C(C)(C)C)cc(C)c2C)cc1`, the inhibition is -29.6%.

Turning to `Cc1c(CN(C)Cc2cn(C)nc2-c2ccccc2F)[nH]c2ccccc12`, the inhibition is -13.2%.

On to `CCC(=O)N1CCc2cc(S(=O)(=O)Nc3ccccc3C)ccc21`, for which the inhibition was 3.4%.

On to `CN1CCN(S(=O)(=O)c2ccc(Sc3nnnn3-c3ccccc3)c([N+](=O)[O-])c2)CC1`, for which the inhibition was 93.5% (active).

`O=C(COC(=O)Cc1ccc(Br)cc1)NCc1ccc(F)cc1`: the inhibition was 48.2% (active).

As to `CCCCCCNC(=O)CCc1nc2cccnc2n1Cc1ccc(OC)cc1`, the inhibition was -10.4%.

In the case of `CCOC(=O)C1(CCCc2ccccc2)CCN(C(=O)c2cnc(C)cn2)CC1`, the inhibition was 2.2%.

As for `O=C(NCc1ccc2c(c1)OCO2)Nc1ccc([N+](=O)[O-])cc1`, the inhibition is -44.5%.

Take `COc1ccc2nc(Nc3nc(CSc4nc5ccccc5[nH]4)cc(=O)[nH]3)nc(C)c2c1`: the inhibition is -25.6%.

With `O=C(CSc1cccc2cccnc12)N/N=C/c1cccnc1`, the inhibition was 80% (active).

Take `CCCNC(=O)c1ccc(-c2nc3ccccc3s2)s1`: the inhibition is -50.1%.

With `CCOc1cc(/C=N/NC(=O)CSc2cccc3cccnc23)ccc1O`, the inhibition was -32.2%.

Consider `CS(=O)(=O)c1nc(-c2ccccc2)cc(C(F)(F)F)n1`, for which the inhibition was -5.3%.

As for `CC12CC(NC(=O)N1c1cccc(C(=O)N3CCN(c4ccccn4)CC3)c1)c1ccccc1O2` (stereo unspecified), the inhibition was -1.9%.

In the case of `Cc1ccc(C2=[N+]([O-])C3(CCCCC/C3=N\O)N(O)C2(C)C)o1` (stereo unspecified), the inhibition was 14.4%.

Consider `c1ccc(Cc2nnc(Sc3ccccc3)c3ccccc23)cc1`, for which the inhibition is 40.8%.

On to `CCCCCCCCNc1ncnc2ccccc12`, for which the inhibition is 54.9%.

Take `Cc1cc(C)c2nc(NNC(=O)c3cc(-c4cccs4)nc4ccccc34)sc2c1`: the inhibition was -29.4%.

With `COc1cccc(N(C(=O)c2sc(C)nc2C)C(C(=O)NCC2CCCO2)c2ccccc2)c1` (stereo unspecified), the inhibition is -28.5%.

Take `COC(=O)c1ccc(NC(=O)c2ccccc2NS(C)(=O)=O)cc1`: the inhibition was -12%.

Turning to `Cc1cc(C(=O)COC(=O)c2ccco2)c(C)n1Cc1ccco1`, the inhibition is 45.8% (active).

Consider `CC(NC(=O)OC1CCCCC1)N1C(=O)C2C3C=CC(C3)C2C1=O` (stereo unspecified), for which the inhibition is -1.3%.

As to `Cc1ccccc1OCC(=O)Nc1ccc2[nH]ncc2c1`, the inhibition was -17.7%.

In the case of `CC(=O)CSc1ncnc2sc3c(c12)CCC3`, the inhibition is 13.2%.

Turning to `CN=C1SC(CC(=O)Nc2ccccc2F)C(=O)N1/N=C/c1ccc(O)c(OC)c1` (stereo unspecified), the inhibition was 47.1% (active).

With `O=S(=O)(NCc1nc2ccccc2[nH]1)c1ccccc1`, the inhibition is -21.9%.

For the molecule `CC(=O)Nc1nc(-c2cccc3ccccc23)cs1`, the inhibition is -32.8%.

Consider `COc1ccc(/C=C2\SC(=S)NC2=O)cc1OS(=O)(=O)c1ccc(NC(C)=O)cc1`, for which the inhibition is 2.1%.

For `CC1CCCN1CC#CC(O)(c1ccccc1)c1ccccc1` (stereo unspecified), the inhibition was 0.2%.

Take `COc1cc(NC(=O)c2ccco2)c(OC)cc1NC(=O)CSc1ncc(-c2ccc(F)cc2)[nH]1`: the inhibition was -33.5%.

Regarding `CCn1c(C)c(C(C)=O)cc(C#N)c1=O`, the inhibition was -4.6%.

Turning to `COc1ccc(C(=O)N(Cc2ccco2)Cc2cccs2)c(O)c1`, the inhibition is 29.1%.

With `Cc1cc(-c2nc3cccnc3s2)ccc1NS(=O)(=O)c1ccc2c(c1)OCCO2`, the inhibition was -4%.

With `N#C/C(=C(/O)c1ccco1)c1nc2ccccc2s1`, the inhibition was -3.1% and -9.8%.

Take `Nc1cc(-c2ccccc2)nn1Cc1ccccc1`: the inhibition is -25.1%.

Take `CCOC(=O)c1c(C)[nH]c(C2=NNC(=Nc3ccc(OCC)cc3)SC2)c1C`: the inhibition is -31.6%.

Consider `Cc1cc(-c2ccc(C)c(S(=O)(=O)N3CCN(c4ccccn4)CC3)c2)on1`, for which the inhibition is -13%.

Regarding `O=C(NCc1ccco1)C12CN(Cc3ccccc3)CC1C(c1ccc([N+](=O)[O-])cc1)=NO2` (stereo unspecified), the inhibition was 10.3%.

Regarding `COc1cccc2cc(-c3cc(=O)oc4cc(C)c(OCC(C)=O)cc34)oc12`, the inhibition is 71.3% (active).

In the case of `O=C(NNS(=O)(=O)c1ccccc1)c1ccc(F)cc1`, the inhibition was -11.4%.

In the case of `O=[N+]([O-])c1cc(/C=N\Nc2ccccn2)ccc1Cl`, the inhibition is -18.5%.

`O=C(CC(C(=O)O)c1ccc(Cl)cc1)c1ccccc1` (stereo unspecified): the inhibition is -13%.

Take `N#CC1=C(SCC(=O)NC2CC2)NC(=O)C(C#N)C12CCCCC2` (stereo unspecified): the inhibition was 15.7%.

Consider `CC(C)C1Nc2ccc(C(=O)NC3CCCCC3)cc2NC1=O` (stereo unspecified), for which the inhibition was -43.7%.

With `CCCc1cc(-c2[nH]ncc2-c2ccc3c(c2)OCCCO3)c(O)cc1O`, the inhibition is 17.6%.

As to `COC(=O)C1(c2ccccc2)NC(c2cccs2)C2C(=O)N(C)C(=O)C21` (stereo unspecified), the inhibition was -15.5%.

As to `CC1=C(C(=O)OCc2ccccc2)C(c2ccc(Cl)cc2)NC(=O)N1C` (stereo unspecified), the inhibition was -1.2%.
